Source: PubChem BioAssay (NCI)
Compounds without any hit were thinned out: in the full panel of roughly 79,000, 15% have a hit. Unmarked numbers belong to inactive results. The source made the active and inactive calls. Rule as the data show it: active = growth inhibition above about 70%; inactive = the rest.

Assay: NCI Yeast Anticancer Drug Screen. Data for the rad52 strain (AID 147);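 also: 0% = growth of vehicle-treated control cultures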
Details: S. cerevisiae rad52 mutant growth inhibition, stronger effect = higher value
Protocol: Growth inhibition of yeast strains with defined genetic alterations is measured as a screen for potential anti-cancer activity. Selected strains with alterations in DNA damage repair or cell cycle control were exposed to compounds and growth inhibition was measured relative to vehicle treated controls. The strain used in this assay is rad52

Structure (SMILES) | growth inhibition (at 1.2 µM) | growth inhibition (at 3.7 µM) | growth inhibition (at 11.0 µM) | growth inhibition (at 33.0 µM) | growth inhibition (at 100.0 µM)
CC(C)C1=CCC2C(=C1)CCC1C(C)(C(=O)O)CCCC21C (stereo not given) (tested in a mixture with another compound) | 0% | 9% | 12% | 41% | 94% (active)
COc1cc(CC2CC(c3ccc4c(c3)OCO4)OC2=O)cc(OC)c1OC (stereo not given) | -1% | -1% | 1% | 3% | 7%
O=C1C=CC(=Nc2ccc3c(c2)Cc2cc(NC(=O)C(F)(F)F)ccc2-3)O1 | 4% | 8% | 21% | 33% | 97% (active)
Cc1cc(S(=O)(=O)/N=C(/NN)NNc2cccc(C(F)(F)F)n2)c(S)cc1Cl | 1% | -1% | -2% | -4% | 23%
COC(=O)C1=C(C)NC(C)=C(C(=O)OC)C1c1cccc(/[N+]([O-])=C/c2ccccc2)c1 | 1% | 2% | 9% | 23% | 90% (active)
O=C1c2ccccc2C(=O)c2c(NC3CCCCC3)ccc(Nc3ccc(S(=O)(=O)O)cc3)c21 | -5% | -5% | -5% | 37% | 49%
CCCCCCCCCCC(=O)Cl | 13% | 13% | 12% | 9% | 31%
CC(C)(Br)C(=O)/C=C/c1ccc(Cl)c(Cl)c1 | 2% | 3% | -1% | 2% | -4%
